ChEMBL document CHEMBL4808148, “HDAC6 screening dataset using tau-based substrate in an enzymatic assay yields selective inhibitors and activators” (2021)
In all, about 5,600 compounds went through this assay and about 390 (7%) showed an effect of 50% or more. Shown is part of a subset that was picked to be rich in strong results.

Target: T1, Protein deacetylase HDAC6 (Homo sapiens) (UniProt Q9UBN7)
T1 sequence (whole entry): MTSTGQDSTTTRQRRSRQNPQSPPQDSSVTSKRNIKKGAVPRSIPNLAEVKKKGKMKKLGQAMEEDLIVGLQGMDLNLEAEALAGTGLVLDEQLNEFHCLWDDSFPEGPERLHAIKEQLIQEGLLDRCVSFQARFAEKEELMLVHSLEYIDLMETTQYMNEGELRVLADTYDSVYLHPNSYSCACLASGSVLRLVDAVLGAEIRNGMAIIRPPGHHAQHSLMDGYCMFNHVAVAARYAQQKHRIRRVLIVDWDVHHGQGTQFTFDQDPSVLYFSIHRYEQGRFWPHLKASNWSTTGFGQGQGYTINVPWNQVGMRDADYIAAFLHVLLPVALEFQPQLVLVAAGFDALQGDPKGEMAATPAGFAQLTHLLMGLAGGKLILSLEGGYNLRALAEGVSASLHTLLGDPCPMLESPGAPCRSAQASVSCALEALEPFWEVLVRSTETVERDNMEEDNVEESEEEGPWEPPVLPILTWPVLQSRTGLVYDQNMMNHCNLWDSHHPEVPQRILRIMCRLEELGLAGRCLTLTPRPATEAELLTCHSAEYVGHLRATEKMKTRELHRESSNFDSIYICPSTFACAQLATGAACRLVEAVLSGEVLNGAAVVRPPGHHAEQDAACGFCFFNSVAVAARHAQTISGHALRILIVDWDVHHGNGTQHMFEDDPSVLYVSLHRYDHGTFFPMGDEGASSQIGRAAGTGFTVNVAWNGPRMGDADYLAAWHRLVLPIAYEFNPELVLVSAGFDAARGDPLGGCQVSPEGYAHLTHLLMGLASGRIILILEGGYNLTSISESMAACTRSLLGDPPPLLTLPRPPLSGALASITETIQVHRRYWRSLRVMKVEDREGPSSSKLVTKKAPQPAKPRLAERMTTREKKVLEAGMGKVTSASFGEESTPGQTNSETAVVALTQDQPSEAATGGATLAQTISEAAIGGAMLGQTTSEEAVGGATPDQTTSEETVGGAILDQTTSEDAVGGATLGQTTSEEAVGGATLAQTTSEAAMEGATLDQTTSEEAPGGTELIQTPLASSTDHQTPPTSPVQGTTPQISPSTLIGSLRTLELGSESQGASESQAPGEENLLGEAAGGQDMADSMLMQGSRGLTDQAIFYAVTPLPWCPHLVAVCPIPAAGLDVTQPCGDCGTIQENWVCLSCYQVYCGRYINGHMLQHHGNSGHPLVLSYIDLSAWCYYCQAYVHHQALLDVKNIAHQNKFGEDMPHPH
Settings: at 10 µM

Row | Structure (SMILES) | inhibition [%]
1 | N[C@H](Cc1c[nH]c2ccccc12)C(=O)O | 12
2 | O=C(N[C@@H](Cc1c[nH]c2ccccc12)C(=O)O)c1ccc(Cl)cc1 | 21.4
3 | COc1cccc(/C=N/C=N/c2cccc(OC)c2)c1 | 99.8
4 | CN(C)C(=N)NCCC[C@H](N)C(=O)O | 23.2
5 | NCCCCCC(O)(P(=O)(O)O)P(=O)(O)O | 0.9
6 | C[C@H]1CC[C@@]2(OC1)O[C@H]1C[C@H]3[C@@H]4CC[C@@H]5C[C@@H](O)CC[C@]5(C)[C@H]4CC[C@]3(C)[C@H]1[C@@H]2C | 5.04
7 | OCCNCCCOc1cccc(Cl)c1Cl | 15.6
8 | CC(C)(C)NC(=O)[C@@H]1C[C@@H]2CCCC[C@@H]2CN1C[C@@H](O)[C@H](Cc1ccccc1)NC(=O)[C@H](CC(N)=O)NC(=O)c1ccc2ccccc2n1 | 2.2
9 | Cc1c(Cn2c(C)nc3c(C(=O)O)cc(N4CCOCC4)cc32)cccc1C(F)(F)F | 13.4
10 | CN(C)CCC=C1c2ccccc2COc2ccccc21 | -7.53
11 | CN1CCN(CC/C=C2/c3ccccc3Sc3ccc(S(=O)(=O)N(C)C)cc32)CC1 | 30.4
12 | CCCC(=O)OCOC(=O)C1=C(C)NC(C)=C(C(=O)OC)C1c1cccc(Cl)c1Cl (stereo unspecified) | 44.1
13 | N#C/C(=C\c1ccc(O)c(O)c1)C(=O)NCCCc1ccccc1 | 88.2
14 | Cc1ccc(N2CCN(CCC3NC(=O)c4ccccc43)CC2)cc1C (stereo unspecified) | 0.62
15 | CCCC(=O)O[C@]1(C(=O)CO)CCC2[C@@H]3CCC4=CC(=O)CC[C@]4(C)C3[C@@H](O)C[C@@]21C (stereo partly specified) | 13.5
16 | O=C(O)c1ccccc1Nc1cccc(OCc2ccc3ccccc3n2)c1 | 14.8
17 | N=C(N)NC(=N)N1CCOCC1 | -0.5
18 | COc1ccc(-c2oc3cc(OC)ccc3c2C(=O)c2ccc(C#N)cc2)cc1 | 1.66
19 | CC(C)[C@@H](C)/C=C/[C@@H](C)[C@H]1CC[C@H]2/C(=C/C=C3\C[C@@H](O)CC[C@@H]3C)CCC[C@]12C | 11.8
20 | Cc1c(F)cccc1NC(=O)Nc1ccc(Cl)c(S(=O)(=O)[C@H]2CCCNC2)c1O | 36.1
21 | C/C=C1\C(=O)C[C@H]2[C@@H]3CCC4=CC(=O)CC[C@]4(C)[C@H]3CC[C@]12C | -4.59
22 | CNC(=O)[C@H]1O[C@@H](n2cnc3c(NCc4cccc(I)c4)ncnc32)[C@H](O)[C@@H]1O | 9.22
23 | O=c1c2ccccc2nc2n1CCCCC2 | 111
24 | OCc1ccccc1O[C@@H]1O[C@H](CO)[C@@H](O)[C@H](O)[C@H]1O | -9.23

Row | Structure (SMILES) | inhibition [%]
25 | O=C(/C=C/c1ccc(O)cc1)c1ccc(O)cc1O | 98.6
26 | CC1(N)CCN(c2cnc(-c3cccc(Cl)c3Cl)c(N)n2)CC1 | 21.6
27 | COc1ccccc1C(=O)Nc1cc2c(cc1N1CCCC1)n(C)c(=O)n2C | 46.1
28 | CCS(=O)(=O)c1ccc2oc(-c3ccc4ccccc4c3)nc2c1 | 97.2
29 | CC1(C)N=C(N)N=C(N)N1OCCCOc1cc(Cl)c(Cl)cc1Cl | 12
30 | COc1ccccc1OC(=O)C(C)c1ccc(CC(C)C)cc1 (stereo unspecified) | 10.7
31 | Cc1ccc(Nc2ncc3c(n2)N(C)C(=O)N(c2cc(NC(=O)c4cccc(C(F)(F)F)c4)ccc2C)C3)cn1 | 2.43
32 | O=C(O)CCc1cc(I)c(Oc2ccc(O)cc2)c(I)c1 | -9.91
33 | O=C(/C=C/c1cccnc1)NCCCCC1CCN(C(=O)c2ccccc2)CC1 | -0.26
34 | CC(C)(C)c1ccc(CN(Cc2cccc(OCC(=O)O)c2)S(=O)(=O)c2cccnc2)cc1 | 3.1
35 | Clc1cc(Cl)c(OCC#CI)cc1Cl | 4.74
36 | CN(C)CCOc1cc(-c2cn[nH]c2)ccc1NC(=O)C1COc2ccccc2O1 (stereo unspecified) | 55.4
37 | CCc1[nH]c(=O)[nH]c1C(=O)c1ccncc1 | -6.73
38 | CS(=O)(=O)c1ccc(-c2cc(Br)sc2-c2ccc(F)cc2)cc1 | -5.78
39 | CC(C)c1cc(-c2n[nH]c(=O)n2-c2ccc3c(ccn3C)c2)c(O)cc1O | 29.4
40 | CC1=C(C(=O)Nc2cc3cn[nH]c3cc2F)C(c2ccc(C(F)(F)F)cc2)CC(=O)N1 (stereo unspecified) | 24.4
41 | CC(C)Nc1cccnc1N1CCN(C(=O)c2cc3cc(NS(C)(=O)=O)ccc3[nH]2)CC1 | 51.2
42 | NC(=O)C1=CN([C@@H]2O[C@H](COP(=O)(O)OP(=O)(O)OC[C@H]3O[C@@H](n4cnc5c(N)ncnc54)[C@H](OP(=O)(O)O)[C@@H]3O)[C@@H](O)[C@H]2O)C=CC1 | 28.1
43 | Oc1cc(O)cc(O)c1 | 18.2
44 | O=C(Nc1ccccc1)c1cc([N+](=O)[O-])ccc1Cl | -6.48
45 | CCOc1ccc(C(=O)OCCN(CC)CC)cc1 | 4.93
46 | N=C(N)NCCC[C@H](NC(=O)c1sccc1NS(=O)(=O)c1cccc2nsnc12)C(=O)O | -2.5
47 | Cn1nc(-c2cccc(F)c2)n(C)c1=S | 17.9
48 | Fc1ccc(-c2nc3n(c2-c2ccncc2)CCS3)cc1 | -4.98

Row | Structure (SMILES) | inhibition [%]
49 | NCCNS(=O)(=O)c1ccc(Cl)c2ccncc12 | 8.69
50 | CCCCCCCC/C=C\CCCCCCCC(=O)NCCc1ccc(O)c(O)c1 | 29.4
51 | Nc1nc(N)c(N=O)c(OCC2CCCCC2)n1 | 81.8
52 | c1ccc(Oc2cccnc2)cc1 | 10.2
53 | Cn1cnnc1Sc1c([N+](=O)[O-])ncn1C | 19.5
54 | Cn1c(=O)n(-c2ccc(C(C)(C)C#N)cc2)c2c3cc(-c4cnc5ccccc5c4)ccc3ncc21 | -9.93
55 | Nc1ncnc(Nc2ccc(Cl)cc2)n1 | 74.5
56 | CC(C)(C)c1cc(NC(=O)Nc2ccc(-c3cn4c(n3)sc3cc(OCCN5CCOCC5)ccc34)cc2)no1 | 1.57
57 | CN(C)CC/C=C1\c2ccccc2CSc2ccccc21 | 33.1
58 | C#C[C@]1(OC(C)=O)CC[C@H]2[C@@H]3CCC4=C/C(=N/O)CC[C@@H]4[C@H]3CC[C@@]21CC | 102
59 | COC(=O)Nc1nc2cc(Sc3ccccc3)ccc2[nH]1 | 65.2
60 | COc1ccc(C(=O)c2ccccc2O)c(O)c1 | 8.93
61 | O=C(c1ccc(OCCN2CCCCC2)cc1)c1c(-c2ccc(O)cc2)sc2cc(O)ccc12 | 38.5
62 | OC[C@H]1O[C@@H](Oc2cc(O)cc(/C=C/c3ccc(O)cc3)c2)[C@H](O)[C@@H](O)[C@@H]1O | 31.5
63 | CCCc1cc(C)[nH]c(=O)c1CNC(=O)c1cc(-c2ccc(N3CCN(C(C)C)CC3)nc2)cc2c1cnn2C(C)C | 8.48
64 | c1cn2cc(-c3ccc4cn[nH]c4c3)nc(Nc3ccc(N4CCOCC4)cc3)c2n1 | 20.2
65 | O=C1NCCc2[nH]c(-c3ccncc3)cc21 | -2.78
66 | CC(C)C[C@H](NC(=O)N1CCCCCC1)C(=O)N[C@H](Cc1cn(C)c2ccccc12)C(=O)N[C@H](Cc1ccccn1)C(=O)O | -8.82
67 | CC(C)Oc1ccc(Cc2ccc(NC3=NCCN3)cc2)cc1 | 64
68 | CC(=O)Nc1ccc(NC(=S)NC(=O)c2ccc(C(C)(C)C)cc2)cc1 | -1.57
69 | Cn1cnc(-c2cc3nccc(Oc4ccc(NC(=S)NC(=O)Cc5ccccc5)cc4F)c3s2)c1 | 28
70 | Nc1ncnc2c1ncn2[C@@H]1O[C@H](C[C@@H](N)CC[C@H](N)C(=O)O)[C@@H](O)[C@H]1O | -9.09
71 | COc1ccc2c(c1)N(C[C@H](C)CN(C)C)c1ccccc1S2 | 14.6
